# Several values for one entry are separate records, joined by “and”; a condition that tells them apart may be missing. Identical values can stand only once. Results filed as inconclusive are left out. More than one record can exist for a structure, and the calls need not agree. Activity calls are given as the source filed them. Rule for the calls, unless noted: active = hit-call score of the fitted dose curve at least 0.9, where 1 is the maximum; inconclusive = response in the unintended direction; inactive = score below 0.9.
# Tests used:
# [1] = molecular target: Cellular tumor antigen p53 (Homo sapiens) (UniProt P04637); experiment: TOX21_p53_BLA_p5_ratio: Tox21 HCT-116 p53 Agonism Beta-lactamase Assay, Ratio, Phase 5 (AID 2283599)
# Chain of Cellular tumor antigen p53 (Homo sapiens) (P04637 whole entry, looked up): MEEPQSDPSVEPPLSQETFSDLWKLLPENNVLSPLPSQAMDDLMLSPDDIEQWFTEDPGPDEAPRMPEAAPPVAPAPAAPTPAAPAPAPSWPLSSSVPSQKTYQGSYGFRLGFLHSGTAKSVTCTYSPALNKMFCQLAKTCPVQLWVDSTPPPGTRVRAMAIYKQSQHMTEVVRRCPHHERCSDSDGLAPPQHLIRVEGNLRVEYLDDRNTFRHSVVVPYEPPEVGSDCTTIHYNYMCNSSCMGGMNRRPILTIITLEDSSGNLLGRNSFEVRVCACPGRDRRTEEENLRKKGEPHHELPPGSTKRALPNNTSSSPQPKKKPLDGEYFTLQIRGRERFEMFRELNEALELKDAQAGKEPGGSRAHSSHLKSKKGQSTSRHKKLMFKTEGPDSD
# Method in brief: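 Beta-lactamase reporter ratio (blue 460 nm over green 530 nm, 405 nm excitation) after 2 h CCF4-AM loading, in HCT-116 cells exposed 16 h at 37 C to compounds pinned at 217-fold dilution. Increases relative to DMSO baseline scored.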
# [2] = molecular target: Cellular tumor antigen p53 (Homo sapiens) (UniProt P04637); experiment: TOX21_p53_BLA_p4_ratio: Tox21 HCT-116 p53 Agonism Beta-lactamase Assay, Ratio, Phase 4 (AID 2283601)
# Method in brief: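 Signal is the blue/green (460nm/530nm) ratio of cleaved versus uncleaved CCF4-AM substrate, read after 2 h substrate loading. Cells were HCT116 carrying the p53-responsive beta-lactamase reporter, dosed 16 h at 37C, 5% CO2; CellTiter-Glo measured in parallel.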
# [3] = tested on: Thyroperoxidase (TPO), gene 54314; experiment: CCTE_Simmons_AUR_rTPO: CCTE's Amplex UltraRed Assay for Thyroperoxidase (TPO) Inhibition, Simmons Lab (AID 2283662)
# Method in brief: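 Rat thyroid microsomes (5 ug protein) were incubated with test compound (8 concentrations, 5 nM–87.5 uM final, 0.5% DMSO), 25 uM Amplex UltraRed and 300 uM H2O2 in 200 mM phosphate buffer for 30 min at 37C in the dark; fluorescence read at 544/590 nm.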
# [4] = molecular target: Luciferin 4-monooxygenase (Photinus pyralis) (UniProt P08659); experiment: CCTE_Simmons_QuantiLum_inhib_2: CCTE's Firefly Luciferase Inhibition Assay, Simmons Lab (AID 2283767)
# Chain of Luciferin 4-monooxygenase (Photinus pyralis) (P08659 whole entry, looked up): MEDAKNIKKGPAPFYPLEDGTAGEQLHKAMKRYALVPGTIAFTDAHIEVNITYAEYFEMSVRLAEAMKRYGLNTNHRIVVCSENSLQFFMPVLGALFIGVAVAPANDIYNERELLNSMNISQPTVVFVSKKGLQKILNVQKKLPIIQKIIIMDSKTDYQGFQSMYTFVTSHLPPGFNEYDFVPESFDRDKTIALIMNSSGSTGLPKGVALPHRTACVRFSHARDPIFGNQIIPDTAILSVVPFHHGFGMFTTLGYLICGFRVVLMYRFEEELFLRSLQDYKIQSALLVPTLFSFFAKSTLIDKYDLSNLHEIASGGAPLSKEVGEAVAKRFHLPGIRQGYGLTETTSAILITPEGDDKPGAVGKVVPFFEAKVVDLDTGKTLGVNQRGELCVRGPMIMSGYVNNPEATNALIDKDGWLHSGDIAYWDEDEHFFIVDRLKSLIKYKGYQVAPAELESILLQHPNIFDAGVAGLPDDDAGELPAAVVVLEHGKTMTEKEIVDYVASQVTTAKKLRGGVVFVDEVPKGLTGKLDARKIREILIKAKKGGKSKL
# Method in brief: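 Cell-free recombinant firefly luciferase (5 ng/well) in 200mM potassium phosphate with 1 mg/ml BSA, 30 min at 37C with 8 concentrations from 5 nM to 87.5 uM [final], 0.5% DMSO. Luminescence read after D-luciferin (150uM)/dATP (147uM) reagent injection, pH 7.8; triplicates.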
# [5] = ATG_M_32_XSP2: Attagene TRANS-FACTORIAL Multi-Species (XSP2) HepG2 Assay for M19 Transcription Factor (Internal Marker) (AID 2283826)
# Method in brief: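 HepG2 cells transiently transfected with GAL4-UAS reporter units; XSP2 panel included 3 nM 6-alpha-fluorotestosterone and 1.5 nM norgestrel for androgen receptor stimulation. Reporter mRNA read 24 h post-dosing by RT-PCR/capillary electrophoresis; fitted upward versus DMSO.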
# [6] = TOX21_p53_BLA_p5_viability: Viability Assessment in the Tox21 HCT-116 p53 Agonism Beta-lactamase Assay, Phase 5 (AID 2283600)
# Method in brief: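 HCT-116 p53 beta-lactamase reporter cells, 4000/well, were exposed to compound (pin transfer, 217-fold dilution) for 16 hours at 37C. Cellular ATP was read by CellTiter-Glo luminescence after 30 min at room temperature.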
# [7] = ACEA_ER_AUC_viability: ACEA Biosciences xCELLigence Real-Time Cell Analysis on Estrogen Receptor Agonism for Viability (AID 2283782);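 note: continuous compound exposure with impedance area under curve over 80 h; hit means loss of impedance signal meaning reduced cell growth or viability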
# Method in brief: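 T-47D; phenol red-free RPMI1640 + 10% CS-FBS; 8 conc., 1:4 serial, max 100 uM final, ≤0.5% DMSO; n = 2; continuous exposure; impedance monitored to 80 h post-dose; AUC vs DMSO.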
# [8] = molecular target: PGR (gene 5241) (UniProt P06401); experiment: TOX21_PR_BLA_Followup_Agonist_ratio: Tox21 HEK293 Progesterone Receptor (PR) Agonism Beta-lactamase Follow-Up Assay, Ratio (AID 2283933)
# Chain of PGR (gene 5241) (P06401 whole entry, looked up): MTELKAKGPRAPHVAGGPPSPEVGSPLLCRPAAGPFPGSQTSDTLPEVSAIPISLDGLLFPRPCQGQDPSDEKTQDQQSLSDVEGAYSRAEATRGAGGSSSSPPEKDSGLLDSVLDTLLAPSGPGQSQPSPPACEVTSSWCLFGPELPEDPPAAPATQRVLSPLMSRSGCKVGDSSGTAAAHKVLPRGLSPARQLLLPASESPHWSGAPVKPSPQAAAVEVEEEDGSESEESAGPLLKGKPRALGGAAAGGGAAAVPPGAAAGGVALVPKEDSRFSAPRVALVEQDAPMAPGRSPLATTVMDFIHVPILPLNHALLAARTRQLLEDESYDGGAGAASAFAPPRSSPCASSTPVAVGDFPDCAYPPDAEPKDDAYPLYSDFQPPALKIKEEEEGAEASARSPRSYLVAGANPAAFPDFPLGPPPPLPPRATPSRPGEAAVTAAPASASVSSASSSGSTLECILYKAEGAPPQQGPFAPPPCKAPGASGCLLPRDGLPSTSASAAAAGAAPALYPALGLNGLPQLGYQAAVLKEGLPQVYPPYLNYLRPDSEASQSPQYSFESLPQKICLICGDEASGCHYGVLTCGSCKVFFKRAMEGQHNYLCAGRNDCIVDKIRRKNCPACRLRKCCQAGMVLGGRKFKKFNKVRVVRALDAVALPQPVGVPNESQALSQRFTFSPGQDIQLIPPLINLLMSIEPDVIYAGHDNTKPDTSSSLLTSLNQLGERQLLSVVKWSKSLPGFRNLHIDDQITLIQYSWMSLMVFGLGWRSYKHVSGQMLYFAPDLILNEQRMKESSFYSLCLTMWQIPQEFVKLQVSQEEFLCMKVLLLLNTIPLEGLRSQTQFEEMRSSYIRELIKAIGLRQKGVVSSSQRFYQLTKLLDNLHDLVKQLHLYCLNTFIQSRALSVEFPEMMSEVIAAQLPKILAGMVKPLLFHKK
# Method in brief: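 PR-UAS-bla HEK293T cells in medium with 2% charcoal-stripped FBS were dosed after 6 h plating and incubated 16 h at 37C. LiveBLAzer FRET substrate was added for 2 h at room temperature. Cleaved/uncleaved substrate ratio fitted against DMSO; CellTiter-Glo viability run in the same wells.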
# [9] = molecular target: PGR (gene 5241) (UniProt P06401); experiment: TOX21_PR_BLA_Followup_Antagonist_ratio: Tox21 HEK293 Progesterone Receptor (PR) Antagonism Beta-lactamase Follow-Up Assay, Ratio (AID 2283934)
# Method in brief: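 PR-UAS-bla HEK293T cells, 3,000/well in 2% charcoal-stripped FBS, given compound plus 1nM R5020 agonist for 16 hr at 37C. Beta-lactamase FRET substrate 2 hours, ratio cleaved/uncleaved fluorescence; viability by CellTiter-Glo in same wells.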
# [10] = TOX21_PR_BLA_Followup_Agonist_viability: Viability Assessment in the Tox21 HEK293 Progesterone Receptor (PR) Agonism Beta-lactamase Follow-Up Assay (AID 2283935);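 note: signal loss means lower viability so actives are cytotoxic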
# Method in brief: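 PR-UAS-bla HEK293T cells in 2% charcoal-stripped FBS medium, plated 6 hr before compound addition, exposed 16 hr at 37C. Viability read by CellTiter-Glo ATP luminescence after 30 min at room temperature, in the same wells as the beta-lactamase readout.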
# [11] = molecular target: PGR (gene 5241) (UniProt P06401); experiment: TOX21_PR_LUC_Followup_Agonist: Tox21 HEK293 Progesterone Receptor (PR) Agonism Luciferase Follow-Up Assay (AID 2283937; active = hit-call score of the fitted dose curve at least 0.9, where 1 is the maximum; inactive = score below 0.9)
# Method in brief: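 HEK293-PR-A-luc cells, conditioned 5 days in 10% charcoal-stripped FBS medium, seeded 3,000/well for 5 h, then compound-treated 16 h at 37C. ONE-Glo luminescence read after 30 min at room temperature; gain of signal versus DMSO.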
# [12] = TOX21_PR_LUC_Followup_Antagonist_viability: Viability Assessment in the Tox21 HEK293 Progesterone Receptor (PR) Antagonism Luciferase Follow-Up Assay (AID 2283940)
# Method in brief: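 HEK293-PR-A-luc cells kept in charcoal-stripped FBS medium were plated 5 h before compound addition, then exposed 16 h at 37C; viability read as cellular ATP by luciferase luminescence, loss of signal indicating cytotoxicity.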
# [13] = TOX21_PR_LUC_Followup_Agonist_viability: Viability Assessment in the Tox21 HEK293 Progesterone Receptor (PR) Agonism Luciferase Follow-Up Assay (AID 2283941);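 note: loss of signal means cytotoxicity so actives lower viability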
# Method in brief: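 HEK293-PR-A-luc cells, kept in 10% charcoal-stripped FBS medium, were treated with compounds for 16 h at 37C. Viability read as cellular ATP by luciferase-coupled luminescence; loss of signal indicates cytotoxicity.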
# [14] = TOX21_TRB_BLA_Agonist_Followup_viability: Viability Assessment in the Tox21 Thyroid Hormone Receptor beta Agonism Beta-lactamase (BLA) Follow-Up Assay (AID 2283956)
# Method in brief: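 TRb-bla HEK293T cells (GAL4-DBD/human TRb LBD) in 2% charcoal-stripped FBS medium were exposed 18 h at 37C to 11 concentrations in triplicate. CellTiter-Glo ATP luminescence was read after 30 min at room temperature, with bidirectional fitting against DMSO.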
# [15] = molecular target: Nucleoli Translocation, AR (gene 367) (UniProt P10275); experiment: UPITT_HCI_U2OS_AR_TIF2_Nucleoli_Antagonist: University of Pittsburgh U2OS Androgen Receptor-Transcriptional Intermediary Factor 2 (AR-TIF2) Antagonism High Content Imaging Assay for Nucleoli Translocation (AID 2283997)
# Chain of Nucleoli Translocation, AR (gene 367) (P10275 whole entry, looked up): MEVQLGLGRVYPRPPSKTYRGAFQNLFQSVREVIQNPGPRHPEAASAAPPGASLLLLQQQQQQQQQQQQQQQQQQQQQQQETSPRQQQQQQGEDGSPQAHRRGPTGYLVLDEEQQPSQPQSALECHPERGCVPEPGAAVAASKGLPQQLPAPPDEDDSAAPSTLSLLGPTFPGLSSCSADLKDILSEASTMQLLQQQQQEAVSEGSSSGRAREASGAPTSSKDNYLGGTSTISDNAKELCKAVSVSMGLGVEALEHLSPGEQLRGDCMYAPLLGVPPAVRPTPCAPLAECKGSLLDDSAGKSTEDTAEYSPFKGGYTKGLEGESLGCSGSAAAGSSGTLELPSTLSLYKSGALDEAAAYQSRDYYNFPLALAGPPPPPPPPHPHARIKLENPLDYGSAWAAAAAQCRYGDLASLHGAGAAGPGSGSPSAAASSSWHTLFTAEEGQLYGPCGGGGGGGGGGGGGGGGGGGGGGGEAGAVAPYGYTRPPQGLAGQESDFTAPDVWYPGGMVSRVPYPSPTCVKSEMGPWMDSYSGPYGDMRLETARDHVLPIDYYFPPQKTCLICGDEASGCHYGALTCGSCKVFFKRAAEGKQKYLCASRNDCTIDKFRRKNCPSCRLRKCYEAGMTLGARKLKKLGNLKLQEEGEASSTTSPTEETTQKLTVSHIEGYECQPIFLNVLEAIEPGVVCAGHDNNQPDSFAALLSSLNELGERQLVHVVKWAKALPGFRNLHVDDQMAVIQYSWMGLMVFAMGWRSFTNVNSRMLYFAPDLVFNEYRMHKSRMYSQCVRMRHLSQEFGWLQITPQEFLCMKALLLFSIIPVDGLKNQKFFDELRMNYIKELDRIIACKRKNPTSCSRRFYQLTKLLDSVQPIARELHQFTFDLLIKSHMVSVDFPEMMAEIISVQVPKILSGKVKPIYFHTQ
# Method in brief: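 Measured quantity was AR-RFP fluorescence localized to nucleoli in engineered U2OS cells also bearing TIF2-GFP, acquired on automated high-content imagers. Primary testing used 20 uM compound; actives were confirmed in triplicate wells.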
# [16] = molecular target: Nucleoli Translocation, AR (gene 367) (UniProt P10275); experiment: UPITT_HCI_U2OS_AR_TIF2_Nucleoli_Agonist: University of Pittsburgh U2OS Androgen Receptor-Transcriptional Intermediary Factor 2 (AR-TIF2) Agonism High Content Imaging Assay for Nucleoli Translocation (AID 2283998)
# Method in brief: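 U2OS cells expressing RFP-tagged human AR and GFP-tagged TIF2; red fluorescence in nucleoli quantified by high-content imaging. Primary screen at 20 uM final (0.2% DMSO); concentration-response 0.195–50 uM (0.5% DMSO), fitted upward versus DMSO.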
# [17] = molecular target: Ratio of Nucleoli Translocation and Cytoplasm, AR (gene 367) (UniProt P10275); experiment: UPITT_HCI_U2OS_AR_TIF2_Nucleoli_Cytoplasm_Ratio_Antagonist: University of Pittsburgh U2OS Androgen Receptor-Transcriptional Intermediary Factor 2 (AR-TIF2) Antagonism High Content Imaging Assay for Ratio of Nucleoli Translocation and Cytoplasm (AID 2283999);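 note: antagonists lower the DHT-driven ratio of nucleolar to cytoplasmic red signal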
# Chain of Ratio of Nucleoli Translocation and Cytoplasm, AR (gene 367) (P10275 whole entry, looked up): as above
# Method in brief: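 U2OS cells co-expressing RFP-tagged human AR and GFP-tagged TIF2, antagonist mode with DHT as baseline. Nucleolar-to-cytoplasmic red fluorescence ratio imaged by high-content microscopy; final compound 20 uM (0.2% DMSO) primary, 0.195–50 uM (0.5% DMSO) concentration-response.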
# [18] = molecular target: Ratio of Nucleoli Translocation and Cytoplasm, AR (gene 367) (UniProt P10275); experiment: UPITT_HCI_U2OS_AR_TIF2_Nucleoli_Cytoplasm_Ratio_Agonist: University of Pittsburgh U2OS Androgen Receptor-Transcriptional Intermediary Factor 2 (AR-TIF2) Agonism High Content Imaging Assay for Ratio of Nucleoli Translocation and Cytoplasm (AID 2284000);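 note: hits raise the red nucleolar to cytoplasm ratio above vehicle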
# Method in brief: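 Read-out first: nucleolar-to-cytoplasm ratio of red (AR-RFP) signal, quantified by high-content imaging in U2OS cells co-expressing TIF2-GFP. Activity is scored as signal increase over DMSO. Single-point screening used 20 uM final (0.2% DMSO).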
# [19] = CCTE_Harrill_HTTr_Viability_MCF7: CCTE's 6-hour Cell Viability Assessment for the High-Throughput Transcriptomics (HTTr) Platform, in MCF-7 cells cultured in DMEM + 10% fetal bovine serum, Harrill Lab (AID 2284010; active = hit-call score of the fitted dose curve at least 0.9, where 1 is the maximum; inactive = score below 0.9)
# Method in brief: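 MCF-7 cells in DMEM + 10% FBS, 384-well, exposed 6 h to an eight-point dilution series. Membrane integrity scored by high-content imaging of propidium iodide exclusion; bidirectional fit versus DMSO.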
# [20] = CCTE_Harrill_HTTr_Apoptosis_MCF7: CCTE's 6-hour Apoptosis Assessment for the High-Throughput Transcriptomics (HTTr) Platform, in MCF-7 cells cultured in DMEM + 10% fetal bovine serum, Harrill Lab (AID 2284011; active = hit-call score of the fitted dose curve at least 0.9, where 1 is the maximum; inactive = score below 0.9)
# Method in brief: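 MCF-7 cells in DMEM + 10% FBS exposed 6 h to chemicals over an eight-point dilution series. Caspase-3/7 activation imaged by high-content CellEvent Green staining; fitted bidirectionally versus DMSO.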
smiles,measurement,setting,value
CCCCCCCCCCn1cc[n+](C)c1,AC50,[1],15.5 µM (active)
same,outcome,[1],inactive
same,AC50,[2],45.6 µM (active) and 21.5 µM (active) and 46 µM (active)
same,outcome,[2],inactive
COc1ccn(C)c(=O)c1C#N,outcome,[3],inactive
same,outcome,[4],inactive
ClC(Cl)C(Cl)Cl,outcome,[1],inactive
same,outcome,[2],inactive
O=C(c1ccc(O)cc1)c1ccc(O)cc1O,outcome,[5],inactive
CCCN1CCC[C@@H]2Cc3[nH]ncc3C[C@H]21,outcome,[6],inactive
same,outcome,[2],inactive
CC(C)=CC1C(C(=O)OC(C#N)c2cccc(Oc3ccccc3)c2)C1(C)C (stereo not given),outcome,[7],inactive
CN=C=O,outcome,[2],inactive
CCCOC(=O)c1ccc(O)cc1,outcome,[5],inactive
N#Cc1ccc(C2CCCc3cncn32)cc1 (stereo not given),outcome,[5],inactive
CCCCCCCCCC(=O)O[C@H]1CC[C@H]2[C@@H]3CCC4=CC(=O)CC[C@]4(C)[C@H]3CC[C@]12C,outcome,[1],inactive
same,outcome,[2],inactive
COc1ccc2[nH]cc(CCN(C(C)C)C(C)C)c2c1,outcome,[1],inactive
same,outcome,[2],inactive
CCCCCCCCCCCCc1ccc(O)cc1,outcome,[5],inactive
NC(=O)OCCCc1ccccc1,outcome,[1],inactive
same,outcome,[6],inactive
same,outcome,[2],inactive
O=P(Cl)(Cl)Cl,outcome,[1],inactive
same,outcome,[6],inactive
same,outcome,[2],inactive
CCCCC(CC)COC(=O)c1ccc(O)cc1 (stereo not given),outcome,[5],inactive
CC(C)(C)NC(=O)[C@H]1CC[C@H]2[C@@H]3CC[C@H]4NC(=O)C=C[C@]4(C)[C@H]3CC[C@]12C,outcome,[5],inactive
Oc1ccccc1Cc1ccccc1O,outcome,[5],inactive
CCN(Cc1c(F)cccc1Cl)c1c([N+](=O)[O-])cc(C(F)(F)F)cc1[N+](=O)[O-],outcome,[5],inactive
C[C@]12CC[C@H]3[C@@H](CCC4=CC(=O)CC[C@@H]43)[C@@H]1CC[C@@H]2OC(=O)CCC1CCCCC1,AC50,[8],2.39 µM (active)
same,outcome,[9],inactive
same,outcome,[10],inactive
same,AC50,[11],0.0731 µM (active)
same,outcome,[12],inactive
same,outcome,[13],inactive
NCC(=O)CCC(=O)O,outcome,[14],inactive
ClC1=C(Cl)[C@]2(Cl)[C@H]3[C@H]([C@H](Cl)C(Cl)[C@@H]3Cl)[C@@]1(Cl)C2(Cl)Cl (stereo not given in full),outcome,[15],inactive
same,outcome,[16],inactive
same,outcome,[17],inactive
same,outcome,[18],inactive
same,outcome,[19],inactive
same,outcome,[20],inactive
NC(CO)(CO)CO,outcome,[14],inactive
C[C@]12Cc3cn[nH]c3C[C@@H]1CC[C@@H]1[C@@H]2CC[C@@]2(C)[C@H]1CC[C@]2(C)O,AC50,[8],6.44 µM (active)
same,outcome,[9],inactive
same,outcome,[10],inactive
same,AC50,[11],3.48 µM (active)
same,outcome,[12],inactive
same,outcome,[13],inactive

# Reference: PubChem BioAssay (EPA / NIEHS)
